Measured potencies and affinities stand elsewhere. The source made the active and inactive calls.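 How the source made its calls: active means compound lowering the viability signal whose fitted half-maximal dose is at most twice its top tested dose; inconclusive means flat curve with 30 to 70% inhibition, or poor fit; inactive means the rest.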
assay: PubChem AID 686997; settings: C. neoformans growth, alamar blue, 72 h (sorbitol counter-screen); series mostly up to 35 µM

Structure (SMILES) | outcome
O=C(NC(=S)Nc1ccc(Br)cc1)C1CCC1 | inactive
COc1ccc(NC(=S)NCc2ccc(Cl)cc2)c(OC)c1 | inactive
COC(=O)C1=C(C)N(Cc2ccccc2)C(=S)N[C@H]1c1cccc(F)c1 | inactive
O=C(NC(=S)Nc1cc(Cl)ccc1N1CCOCC1)c1ccccc1[N+](=O)[O-] | inactive
Cc1ccc(C(=O)NC(=S)Nc2ccc(N3CCOCC3)cc2)cc1 | inactive
Cc1cc(C(=O)NC(=S)Nc2ccccc2N2CCOCC2)ccc1[N+](=O)[O-] | inactive
CCc1ccc(C(=O)NC(=S)NCc2cccnc2)cc1 | inactive
CO[C@H]1CN(C)C(=O)c2cc(NC(=O)C3CC3)ccc2OC[C@@H](C)N(Cc2cncnc2)C[C@H]1C | inactive
COc1ccc(CNC(=S)NCc2ccc(OC(C)C)cc2)cc1 | inactive
S=C(NCc1ccccc1)NCC1COc2ccccc2O1 (stereo not drawn) | inactive
CC(C)CC1(C)N=C(c2ccccc2)C(=S)N1 (stereo not drawn) | inactive
O=C(NCCN1CCCCC1)[C@H]1N[C@H]2c3ccc(-c4ccncc4)c(=O)n3C[C@H]2[C@@H]1CO | inactive
COc1ccccc1NC(=S)NCc1ccccc1Cl | inactive
CCc1nc(N2CCCCC2C)c2oc3ccccc3c2n1 (stereo not drawn) | inactive
CCCCN1C(=S)NC[C@@H]1Cc1ccccc1 | inactive
Fc1ccccc1NC(=S)NN(Cc1ccccc1)c1ccccc1 | inactive
O=C(Cc1ccccc1)N[C@H]1C=C[C@@H](CC(=O)N2CCOCC2)O[C@@H]1CO | inactive

Structure (SMILES) | outcome
O=C(NC(=S)Nc1cccc(F)c1)c1cccc([N+](=O)[O-])c1 | inactive
COC(=O)C1=C(C)N(Cc2ccc(F)cc2)C(=S)NC1c1ccc(F)cc1 (stereo not drawn) | inactive
COC(=O)C1=C(C)N(CC(C)C)C(=S)NC1c1cccc(F)c1 (stereo not drawn) | inactive
CCc1ccc(C(C)NC(=S)NCc2ccc(F)cc2)cc1 (stereo not drawn) | inactive
Fc1ccccc1NC(=S)NCCc1cccc(Cl)c1 | inactive
Cc1ccc(C)c(NC(=O)C2(C)CCCN2C(=O)C(C)C)c1 (stereo not drawn) | inactive
CCCCNC(=S)N/N=C/c1ccc(C#N)cc1 | inactive
COc1ccccc1CNC(=S)NCc1ccc(Cl)cc1 | inactive
O=C(NC(=S)Nc1ccccc1N1CCCC1)c1ccccc1[N+](=O)[O-] | inactive
O=C(NC(=S)NCC1COc2ccccc2O1)c1ccc(Cl)cc1 (stereo not drawn) | inactive
COc1cccc(NC(=S)NC(=O)Cc2ccc(Cl)cc2)c1 | inactive
O=C(NC(=S)Nc1ccccc1N1CCCC1)c1ccc([N+](=O)[O-])cc1 | inactive
CCOC(=O)NC(=S)Nc1ccc(C(C)(C)C)cc1 | inactive
S=C(NCCCc1ccccc1)Nc1ccccc1 | inactive
O=C(NC(=S)Nc1ccccc1N1CCOCC1)c1cccc([N+](=O)[O-])c1 | inactive
COc1ccccc1NC(=S)NCc1ccc(Cl)cc1 | inactive

Source: PubChem BioAssay AID686997 (Broad Institute, 2013)
